The panel holds about 83,000 compounds, 20% with a hit somewhere; the sample as a whole holds those more often.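 Cell lines were cultured in 96-well plates, exposed to a single compound concentration, and assessed for percent growth 48 hours later.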 Unmarked numbers belong to inactive results. The source made the active and inactive calls. The calls were made as follows: active = growth percent below 10; inactive = the rest.

Common to all, as to experiment: NCI-60 one-dose screen, 48 h (100 = growth as untreated, 0 = no growth, -100 = all killed)
Holding throughout (conditions): 10 µM unless noted

Test [1] concerns HCT-15 colon.
The test system of test [2] is HT29 colon.
The subject of test [3] is SNB-75 CNS.
Test [4] relates to SNB-19 CNS.
Test [5] concerns U251 CNS.
The test system of test [6] is PC-3 prostate.
The subject of test [7] is SK-MEL-5 melanoma.
The subject of test [8] is UACC-62 melanoma.
In test [9] the test system is LOX IMVI melanoma.
Test [10] concerns SK-MEL-28 melanoma.
Test [11] relates to SK-MEL-2 melanoma.
Test [12] deals with EKVX NSCLC.
Test [13] concerns SN12C renal.
In test [14] the test system is UO-31 renal.
The test system of test [15] is TK-10 renal.
Test [16] deals with ACHN renal.
The test system of test [17] is CAKI-1 renal.
Test [18] relates to A498 renal.
Test [19] relates to CCRF-CEM leukemia.
Test [20] relates to MOLT-4 leukemia.

On to `CCCCCO/N=C\c1c2c(O)c3c(O)c(C)c4c(c3c1O)C(=O)C(C)(O/C=C\C(OC)C(C)C(OC(C)=O)C(C)C(O)C(C)C(O)C(C)/C=C\C=C(\C)C(=O)N2)O4` (configuration not stated), for which the growth is 16.1% in test [1]; 2.51% (active) in test [2]; 39.3% in test [3]; 33.5% in test [4]; 16.8% in test [5]; 13.1% in test [6]. In addition, the growth in test [7] is 15.3%; in [8], 24.1%; in test [9], 23.2%; in test [10], 39.5%; in [11], -37.7% (active); in test [12], 27.3%. Also, the growth in [13] is 27.6%; in test [14] it was 17.8%; in [15], 38%; in test [16], 29.6%; in test [17], 14.9%; in test [18], 62.9%. For the same compound, the values for the growth in test [19] and in test [20] were 18.6% and 14.4%, respectively.

On to `C#Cc1cc(C(=O)Nc2ccc(CN3CCN(C)CC3)c(C(F)(F)F)c2)ccc1C`, for which the growth in test [1] is 26.3%; in [2], 5.65% (active); in test [3] it was 76.3%; in [4] it was 94.9%; in test [5] it was 56%; in test [6] it was 61.5%. For the same compound, the growth in [7] is 15.6%; in test [8], 40.2%; in test [9], 31.1%; in test [10] it was 18.8%; in test [11], 91.1%; in [12], 91.5%. In addition, the growth in test [13] was 84.5%; in test [14] it was 60.2%; in test [15], 94.7%; in test [16] it was 92.2%; in test [17], 63.7%; in test [18], 63.9%. Besides, in test [20], the growth was 58.9%.

On to `CCCCSc1ccc2nc(-c3ccc(OCCCN=C(N)N)cc3)cn2c1`, for which the growth was 92.7% in [1]; 53% in [2]; 22.5% in test [3]; 24.5% in test [4]; 13.1% in test [5]; 54% in [6]. The growth in [7] was 52.8%; in test [8], 52%; in [9], 61.3%; in [10] it was 38.3%; in [11], 48.4%; in test [12] it was 95.6%. In addition, the growth in [13] is 88.3%; in test [14], 76.6%; in test [15], 110%; in test [16], 89.2%; in test [17], 62.3%; in test [18] it was 89.4%. Also, the growth in test [20] was 53.1%.

Take `COC(=O)c1nc(-c2ccc(C)cc2)oc1S(=O)(=O)c1ccc(Cl)cc1`: the growth is 73.5% in [1]; 102% in [2]; 100% in test [3]; 96.4% in test [4]; 93.4% in test [5]; 97% in test [6]. Also, the growth was 96.5% in [7]; 90.4% in test [8]; 42.3% in [9]; 99% in test [10]; 102% in [11]; 108% in test [12]. For the same compound, the growth was 83.6% in test [13]; 75.1% in [14]; 93.5% in test [15]; 80.4% in [16]; 95% in test [17]; 113% in test [18]. Besides, the growth is -15.8% (active) in test [19] and -21% (active) in test [20].

For `Cn1cc(-c2nc3c(F)cc4[nH]ncc4c3c3c2CCCC3)c(C(F)F)n1`, the growth is 66.6% in test [1]; 68.4% in [2]; 57.6% in test [3]; 71.2% in test [4]; 80.5% in test [5]; 29% in test [6]. The growth in test [7] was 65.4%; in test [8], 51.9%; in test [9] it was 62.6%; in test [10], 80.8%; in [11], 76.7%; in test [12], 54.5%. The growth is 66.7% in [13]; 35.8% in test [14]; 52.3% in [15]; 44.3% in [16]; 37% in [17]; 33.1% in [18]. Further, the growth in test [19] was 4.61% (active); in test [20] it was 7.32% (active).

For `C#CCOCC1CN(C)C(=O)O1` (configuration not stated), the growth is 98.1% in test [1]; 99.5% in test [2]; 98.5% in [3]; 107% in [4]; 103% in [5]; 109% in test [6]. The growth was 114% in [7]; 112% in test [8]; 105% in test [9]; 110% in test [10]; 116% in test [11]; 115% in [12]. In addition, the growth in test [13] was 103%; in test [14], 97.1%; in [15], 110%; in [16] it was 105%; in [17] it was 104%; in test [18], 107%. Further, in test [20], the growth is 89.6%.

On to `O=C(NNc1ccccc1)C1CCCN1` (configuration not stated), for which the growth was 40.5% in test [1]; 62.3% in test [2]; 90.7% in test [3]; 94.1% in test [4]; 82.3% in test [5]; 77% in test [6]. Moreover, the growth in test [7] was 89.1%; in test [8], 16.2%; in test [9], 8.66% (active); in test [10], 69.2%; in [11], 87.5%; in test [12], 69.4%. Moreover, the growth was 85.4% in test [13]; 33% in test [14]; 84.6% in test [15]; 20% in test [16]; 13.5% in test [17]; 103% in test [18]. Further, the growth is 46.7% in test [19] and 44.3% in test [20].

The values above are taken from PubChem BioAssay (NCI).
